According to ChEMBL document CHEMBL3433997, “St. Jude Leishmania screening dataset” (2016):

How the values were obtained:
Assay type in all cases: functional
[1] = biological target: Solute carrier family 2, facilitated glucose transporter member 1 (Homo sapiens) (UniProt P11166); experiment: ST_JUDE_LEISH: Cytotoxicity at 2uM final concentration against transgenic Leishmania Mexicana promastigotes LmGLUT1 that are glucose transport deficient and complemented with the human glucose transporter GLUT1. Activity is measured by DNA content using SYBR green in vitro
Sequence of Solute carrier family 2, facilitated glucose transporter member 1 (Homo sapiens) (P11166 whole entry): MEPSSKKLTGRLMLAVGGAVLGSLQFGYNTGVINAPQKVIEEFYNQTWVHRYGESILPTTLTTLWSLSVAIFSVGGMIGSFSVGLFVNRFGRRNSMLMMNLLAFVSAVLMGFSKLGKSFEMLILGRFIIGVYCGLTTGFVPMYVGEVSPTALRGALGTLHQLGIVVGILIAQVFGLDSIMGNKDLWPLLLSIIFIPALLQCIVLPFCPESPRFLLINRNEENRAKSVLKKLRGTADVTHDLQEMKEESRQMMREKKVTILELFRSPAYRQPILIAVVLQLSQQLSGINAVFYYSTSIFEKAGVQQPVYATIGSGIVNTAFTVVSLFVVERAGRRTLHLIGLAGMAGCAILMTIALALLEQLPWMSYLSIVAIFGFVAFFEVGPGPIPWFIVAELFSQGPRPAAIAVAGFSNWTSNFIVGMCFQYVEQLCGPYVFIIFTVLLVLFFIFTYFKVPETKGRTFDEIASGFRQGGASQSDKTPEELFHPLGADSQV

[2] = biological target: Hexose transporter 1 (Plasmodium falciparum) (UniProt O97467); experiment: ST_JUDE_LEISH: Cytotoxicity at 2uM final concentration against transgenic Leishmania Mexicana promastigotes LmPfHT that are glucose transport deficient and complemented with the Plasmodium falciparum hexose transporter. Activity is measured by DNA content using SYBR green in vitro
[3] = biological target: Glucose transporter (Leishmania mexicana) (UniProt O61059); experiment: ST_JUDE_LEISH: Cytotoxicity at 2uM final concentration against transgenic Leishmania Mexicana promastigotes LmGT2 that are glucose transport deficient and complemented with the L. Mexicana glucose transporter 2. Activity is measured by DNA content using SYBR green in vitro

SMILES | inhibition [1] [%] | inhibition [2] [%] | inhibition [3] [%]
COc1ccc(CNC2Cc3ccccc3C2)cc1-c1cccc(S(=O)(=O)NCCN2CCCC2)c1 | 4.54 | 1.69 | 3.08
CC(=O)Nc1nc(C(=O)Nc2ccc(-c3ccc(-c4nc5cccc(C)c5[nH]4)cc3)cc2)cs1 | 10.7 | 9.18 | 6.38
CCOc1ccc(C(Cc2ccccc2)NC(=O)c2cccnc2)cc1OCC (stereo not drawn) | 0.79 | -2.62 | -0.89
CSc1nnc2n(Cc3ccccc3)c(=O)c3c(n12)-c1ccccc1CC31CCCCC1 | 2.53 | 0.86 | 0.02
Cc1cc(C2NC(=O)c3ccccc3N2)c(C)n1-c1ccc2c(c1)OCO2 (stereo not drawn) | 4.98 | 3.59 | 4.51
c1cncc(CNc2ncc(-c3ccsc3)c(-c3nccs3)n2)c1 | 5.96 | 8.95 | 7.02
Cc1c(C(=O)C2CC2CN2CCC(N3CCCC3)CC2)sc2ccccc12 (stereo not drawn) | 7.33 | 11.8 | 5.26
COc1c(Br)cc(Br)cc1-c1ccc(CN2C3CCCC2CCC3)[nH]1 | 4.44 | 7.84 | 2.48
O=C1OC2(CCN(C(=O)c3ccc(-n4cnnn4)cc3)CC2)CN1Cc1ccc(Cl)c(Cl)c1 | 2.26 | 3.05 | 5.35
NCC1CCCN1Cc1ccc(-c2ccc(-c3nc4cc(C(F)(F)F)ccc4[nH]3)cc2)cc1 (stereo not drawn) | 3.73 | 1.2 | 1.46
CCNC(=O)N1CCN(c2nc(-c3ccccc3)nc(COC)c2Cc2ccc(C)cc2)CC1 | 4.13 | -1.41 | 3.78
CCOC(=O)C1=C(C)N=c2sc(=Cc3cc(Cl)ccc3O)c(=O)n2C1c1cc(OC)c(OC)cc1Br (stereo not drawn) | 7 | 6.74 | 11.5
CCOC(=O)c1c(C)n(-c2ccccc2)c2ccc(O)cc12 | -0.44 | 2.67 | 0.95
Cc1cc(N[C@@H](CC(C)C)C(=O)Nc2ccccc2)nc(NCCc2ccccc2)n1 | 3.68 | 2.93 | 0.92
N#C/N=C(\NCCCCCCCCN/C(=N\C#N)NCCSCc1csc(N=C(N)N)n1)NCCCSc1csc(N=C(N)N)n1 | -0.03 | 0.11 | 0.43
O=C(/C=C/c1ccccc1)N1CCOC(CCN2CCC(c3ccccc3)CC2)(c2ccc(Cl)c(Cl)c2)C1 (stereo not drawn) | 13.3 | 7.51 | 7.43
c1cn(-c2ccc(CNc3nccc(Nc4ccc(OCCN5CCOCC5)cc4)n3)cc2)cn1 | -0.35 | -0.43 | 0.98
O=C(NC1CCN(Cc2ccc3c(c2)OCCO3)CC1)c1ccc(-c2cccc(C(F)(F)F)c2)s1 | 3.14 | 1.52 | 2.57
O=C(Cc1cccc(Cl)c1)Nc1ccc(N2CCC(NCc3ccc4ncccc4c3)CC2)cc1 | 12.6 | 13.6 | 8.71
N#Cc1cccc(Nc2nccc(Nc3ccc(Oc4ccccc4)cc3)n2)c1 | 6.87 | 5.4 | 0.2
O=C(CCc1c[nH]cn1)Nc1cccc(-c2cccc(-c3nc4ccccc4[nH]3)c2)c1 | 14.3 | 13.2 | 11.3
COc1cccc(C(=O)N2CCOC(CCN3CCC(c4ccccc4)CC3)(c3ccc(Cl)c(Cl)c3)C2)c1 (stereo not drawn) | 0.55 | -0.77 | -0.26
Cc1cc(NCCc2ccc(O)cc2)nc(NCC(c2ccccc2)c2ccccc2)n1 | 12.9 | 8.92 | 5.19
O=S(=O)(c1ccc(NC(S)=NN=Cc2ccccn2)cc1)N1CCCCC1 | 3.4 | 6.75 | 5.11

SMILES | inhibition [1] [%] | inhibition [2] [%] | inhibition [3] [%]
COc1ccc2c(NN=Cc3cccc(Cl)c3)ccnc2c1 | 0.29 | 0.23 | -0.9
Cc1nc2ccc(S(=O)(=O)Nc3ccc(C(=O)N[C@@H](CCC(=O)O)C(=O)O)cc3)cc2c(=O)[nH]1 | 0.38 | -1.45 | 0.45
COc1ccc(CNC2CCN(C)CC2)cc1-c1ccc(S(=O)(=O)NCCc2ccccn2)cc1 | -0.85 | 0.85 | -0.1
CC(C)(C)c1cc2cc(Nc3ccnc4cc(-c5nccs5)ccc34)ccc2[nH]1 | 6.8 | 7.87 | 5.41
N#Cc1ccc(-c2ccc(C(=O)NCCCCN3CCC(c4ccc5c(c4OCC(N)=O)CCCC5)CC3)nc2)cc1 | 3.35 | 0.86 | 2.97
O=C(Nc1ccc(C(F)(F)F)cc1)NC1CCN(c2ccnc3cc(Cl)ccc23)C1 (stereo not drawn) | 3.59 | 3.27 | 0.73
CN(C)CCC1CCN(CCS(=O)(=O)c2cccc(Nc3ncc(-c4cccc(F)c4)cn3)c2)CC1 | -2.08 | 0.49 | 9.03
CC(C)c1ccc(NC(=O)NCCCC2CCCN(CCCCCNC(=O)/C=C/c3ccc(Cl)c(Cl)c3)C2)cc1 (stereo not drawn) | 1.47 | 2.49 | 5.08
O=C(/C=C/c1ccc(Cl)c(Cl)c1)NCCCCCN1CCC(NC(=O)Nc2ccc(Cl)c(C(F)(F)F)c2)CC1 | 1.18 | 0.31 | 1.66
COc1ccc2nc3cc(Cl)ccc3c(Nc3ccc(O)c(CNC(C)C)c3)c2c1 | 0.29 | 0.43 | 2.23
O=C(/C=C/c1ccc(Cl)c(Cl)c1)NCCCCCN1CCC(NC(=O)Nc2cccc(Cl)c2F)CC1 | -0.8 | -0.65 | -9.82
CCN(CCCN1CCCCC1)c1cc(C)nc(Nc2ccc(C)cc2)n1 | 0 | 1.61 | 0.31
O=C(c1ccc(-c2ccc(Cl)cc2)o1)N1CCc2cc3nccc(N4CCN5CCC[C@H]5C4)c3cc21 | -1.09 | 0.64 | 0.64
CC(=O)c1ccc(NC(=O)NNC(=O)c2ccc(CCN3CCC(c4nc(COCC(F)(F)F)c(-c5ccc(F)cc5)o4)CC3)cc2)cc1 | 0.31 | 0.69 | -1.37
CCC(C)NC(=O)Nc1ccc(-c2cccc(-c3nc4cc(C(F)(F)F)ccc4[nH]3)c2)cc1 (stereo not drawn) | 9.64 | 8.86 | 4.56
Cc1c(NCCCNCc2cc(Cl)cc(Cl)c2Cl)[nH]c2ccccc2c1=O | 10.6 | 9.36 | 8.22
CC(=O)c1sc(Cc2nc3ccccc3s2)nc1C | 0.49 | 1.15 | -1.55
NC(=O)c1cccc(CNC(=O)NC[C@H]2CN(Cc3ccc(Cl)c(Cl)c3)CCO2)c1 | 7.5 | 6.84 | 6.5
CC(=O)Nc1cccc(CNc2cc(C)nc(Nc3ccc(C)cc3)n2)c1 | 9.07 | 8.32 | 0.76
COc1ccccc1COc1c(C)nc(N)nc1N | -1.13 | -0.61 | -1.06
NC1CCN(Cc2ccc(-c3ccc(-c4nc5cc(F)ccc5[nH]4)cc3)cc2)C1 (stereo not drawn) | 6.38 | 4.78 | -0.01
Cc1[nH]c(C)c(-c2ccc(OCCCc3ccccn3)cc2)c(=O)c1Br | 8.98 | 6.12 | 8.48
Cc1ccccc1NC(=O)C1CSCN1C(=O)OCc1ccccc1 (stereo not drawn) | -1.39 | -0.23 | -0.28
N#Cc1ccc(-c2ccc(C(=O)NC3CCN(CCN4CCC(c5cn(CCO)c6ccccc56)CC4)CC3)cc2)cc1 | 1.3 | 1.27 | 1.44

SMILES | inhibition [1] [%] | inhibition [2] [%] | inhibition [3] [%]
O=S(=O)(NCCN1CCCC1)c1ccc(-c2ccc(CNCc3ccccc3)cc2)s1 | 4.55 | 3.35 | 2.5
CC(C)(C)C(=O)N1CCN(c2ccc([N+](=O)[O-])c(NC3CC3)c2)CC1 | 2.03 | 2.58 | 2.27
CCn1ccc2c(N3CCCCS3(=O)=O)cc(C(=O)N[C@@H](Cc3ccccc3)[C@H](O)CNC3CCCCC3)cc21 | 5.11 | 5.66 | 3.42
Cc1cccc(CN2CCC(Oc3ccc(NC(=O)c4cccs4)cc3Cl)CC2)n1 | 5.76 | 3.92 | 2.69
O=C(/C=C/c1ccc(Cl)c(Cl)c1)NCCCCCN1CCN(C(=O)Nc2ccc(C(F)(F)F)cc2)CC1 | 2 | 1.98 | 0.71
Cc1cc2c(cc1C(F)(F)F)N(C(=O)Nc1cc(C(=O)NCCN(C)C)cc(C(F)(F)F)c1)CC2 | 4.3 | 2.66 | 3.69
COc1ccc2ncc(F)c(CCN3CC[C@H](NC(=O)c4ccc5c(n4)NC(=O)CS5)[C@H](O)C3)c2n1 | 10.7 | 9.73 | 1.48
CN(c1ccc(NC(=O)Nc2cccc(Cl)c2)cc1)c1ccnc(N)n1 | -0.39 | 1.34 | -0.01
Cc1ccc(Cn2cnc3cc(C(=O)Nc4ccc(-c5ccc(CN(C)C)cc5)cc4)ccc3c2=O)o1 | 5.55 | 2.88 | 3.84
CC(C)Cc1csc(NC(=O)C=Cc2ccco2)c1C(=O)O | -0.28 | 0.8 | -0.08
CCOC(=O)C(NC(=O)c1ccc([N+](=O)[O-])o1)C(C)C (stereo not drawn) | -1.7 | -1.51 | -2.33
COc1ccccc1N1CCN(Cc2c(NC(C)=O)sc(C)c2C)CC1 | 0.73 | 0.56 | 1.44
Cc1cc(OCCCN2CCC(NS(=O)(=O)c3ccc(Cl)c(Cl)c3)C2)c2ccccc2n1 (stereo not drawn) | 3.81 | 4.67 | 3.91
c1ccc2c(CNc3ccnc(NCc4cccc5ccccc45)n3)cccc2c1 | 9.83 | 5.69 | 7
CC(C)N1CCC(N(Cc2ccc(-c3ccc(C(F)(F)F)cc3)cc2)C(=O)Cn2c(CCc3cccc(F)c3F)nc(=O)c3cccnc32)CC1 | 2.74 | 1.97 | 0.94
O=C(NCCCN1CCC(N2CCCCC2)CC1)C1=Cc2cc(Br)ccc2OC1 | 1.4 | 2.63 | 0.26
COc1ccc(Cl)cc1-c1nc(C(=O)NCCN2CCCCC2)c(C(C)C)s1 | -3.64 | -0.2 | 3.06
O=C(/C=C/c1ccc(Cl)c(Cl)c1)NC1CCC(CN2CCC(c3nc4ccccc4s3)CC2)CC1 (stereo not drawn) | 0.92 | 5.64 | -1.65
COc1cc2nc(N3CCC(CNC(=O)c4ccc(-c5ccc(C(=O)N(C)C)cc5O)cc4)CC3)nc(N)c2cc1OC | 0.58 | 1.14 | -1.24
Cc1[nH]cnc1CSCCNC(=N)NCCCCCCCCNC(=N)NCCSCc1nc[nH]c1C | -1.07 | 0.71 | -0.05
CCCC(C)c1cnc2nc(N)nc(N)c2c1C (stereo not drawn) | 3.61 | 4.91 | 4.24
COc1ccccc1C1CCN(C2CCC(NC(=O)/C=C/c3ccc(C(F)(F)F)cc3F)CC2)CC1 (stereo not drawn) | 0.47 | 1.54 | -0.44
CC(=O)Nc1ncc(C(=O)Nc2cccc(-c3cccc(-c4nc5cccc(C)c5[nH]4)c3)c2)s1 | 3.02 | 2.86 | 2.45
